Our source for the growth values is PubChem BioAssay (NCI).

Common to all, as to assay: NCI-60 one-dose screen, 48 h (100 = growth as untreated, 0 = no growth, -100 = all killed)
What all share (settings): 10 µM unless noted

For assay [1], the system named is DU-145 prostate.
Assay [2] deals with K-562 leukemia.
Assay [3] has as its system MALME-3M melanoma.
The test system of assay [4] is MDA-MB-231 breast.
In assay [5] the test system is RXF 393 renal.
Assay [6] has as its system SF-268 CNS.
The subject of assay [7] is SF-295 CNS.
For assay [8], the system named is SF-539 CNS.
Assay [9] deals with UACC-257 melanoma.
Assay [10] concerns M14 melanoma.

About 83,000 compounds went through this panel and 20% of them were active in at least one assay; those are over-represented in the sample as a whole.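 Step 1: grow cells in 96-well plates. Step 2: add test compound at a single concentration. Step 3: incubate 48 h. Step 4: record percent growth.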 Unmarked numbers belong to inactive results. Activity calls are given as the source filed them. The calls were made as follows: active = growth percent below 10; inactive = the rest.

As for `COc1cccc2c(=O)c3c(sc12)c(NCCN(C)C)nc1ccccc13`, the growth is 3.35% (active) in assay [1]; -60.5% (active) in [2]; 36.7% in assay [3]; 12.3% in assay [4]; 3.02% (active) in [5]; 20.7% in assay [6]. The growth in [7] was 36%; in assay [8], 22.5%; in [9], 29.3%.

Turning to `CCN(CC)CCCNc1ccc(C)c2sc3ccccc3c(=O)c12`, the growth in assay [1] was 43.2%; in assay [2], -7.56% (active); in assay [3] it was -61.7% (active); in [4], -12.1% (active); in assay [5], 1.02% (active); in assay [6], 48.1%. Also, the growth was 32.5% in assay [7], 51.5% in [8], -61.3% (active) in assay [9] and -64.8% (active) in assay [10].

On to `COc1ccc(/C=N/NC(=O)c2cnn(CC(O)Cc3ccccc3)c2N)cc1OC1CCCC1` (stereo not drawn), for which the growth in assay [1] was 91.2%; in [2], 99.5%; in assay [3], 99.4%; in assay [4], 86.1%; in [5], 85.8%; in [6], 98.3%. Besides, the growth in assay [7] is 83.8%; in assay [8] it was 87.3%; in [9], 110%; in assay [10], 99.5%.

As to `O=C(CCCCCCC(=O)Nc1ccc2c(c1)/C(=C/c1ccc[nH]1)C(=O)N2)NO`, the growth in assay [1] was 4.55% (active); in assay [2] it was 11.6%; in assay [3] it was 36.5%; in assay [4], 1.47% (active); in assay [5], -30.8% (active); in [6], -13% (active). For the same compound, the growth in [7] was 6.46% (active); in [8], 23%; in [9], 9.98% (active); in assay [10], 3.6% (active).

As to `Cc1nc(-c2ccccc2)cc2c(O)c(C(=O)N/N=C/Cc3ccccc3)[nH]c(=O)c12`, the growth is 113% in [1]; 76.6% in [2]; 116% in [3]; 113% in [4]; 127% in assay [5]; 103% in [6]. The growth in assay [7] was 117%; in assay [8] it was 103%; in [9], 94.5%; in assay [10] it was 106%.

On to `CC(=O)N(CC(O)CO)c1c(I)c(C(=O)NCCO)c(I)c(C(=O)NCC(O)CO)c1I` (stereo not drawn), for which the growth in [1] was 110%; in assay [2] it was 97%; in assay [3], 92.4%; in assay [4], 90.5%; in assay [5], 103%; in assay [6] it was 105%. Further, the growth in [7] was 118%; in assay [8], 100%; in [9], 103%; in assay [10], 92.6%.

In the case of `O=C1c2ccccc2-c2nnc(-c3ccc(Br)cc3)cc21`, the growth in assay [1] was 55.8%; in assay [2] it was 16.5%; in assay [3] it was -3.82% (active); in assay [4], 14.1%; in [5], 33.7%; in assay [6], 59.3%. Moreover, the growth was 13.6% in assay [7], 56.7% in [8], 52.6% in assay [9] and 37.2% in assay [10].

For `CCOC(=O)c1[nH]c2cc(Cl)ccc2c1[C@@H](C(=O)NC(C)(C)C)N(CC)C(=O)CCCCC#Cc1cccc2c1CN(C1CCC(=O)NC1=O)C2=O` (stereo partly drawn), the growth in assay [1] was 32.8%; in [2], 17.5%; in [3], -12.6% (active); in assay [4], -50.1% (active); in assay [5], -1.34% (active); in [6], 25%. In addition, the growth in assay [7] was -5.32% (active); in assay [8] it was 29.6%; in assay [9], 28.4%; in [10], 16.9%.

On to `C[C@@H](Oc1cc(-c2cnn(C3CC4(CCCNC4)C3)c2)cnc1N)c1c(Cl)ccc(F)c1Cl` (stereo partly drawn), for which the growth in assay [1] was 36.7%; in assay [2], 0.205% (active); in [3], -64.7% (active); in assay [4] it was 2.82% (active); in assay [5], -9.61% (active); in assay [6], 23%. In addition, the growth in assay [7] is 14.4%; in [8] it was 11.2%; in assay [9], -87.2% (active); in assay [10] it was -59.5% (active).

Consider `O=C1CCC(N2C(=O)c3cccc(NCCOCCOCCNC(=O)c4cc5c(o4)C(=O)c4ccccc4C5=O)c3C2=O)C(=O)N1` (stereo not drawn), for which the growth in [1] is -97.8% (active); in [2] it was 8.5% (active); in assay [3] it was -95.2% (active); in [4], -2.36% (active); in assay [5], -39.5% (active); in assay [6] it was -12.2% (active). Besides, the growth in assay [7] is -93.9% (active); in assay [8], -95.2% (active); in assay [9], -82.5% (active); in assay [10], -66.4% (active).

Consider `O=C(NCc1ccc(F)cc1)C1CN(c2ccc(Cl)cc2)N(c2ccc(Cl)cc2)C1=O` (stereo not drawn), for which the growth in assay [1] is 85.3%; in assay [2] it was 23.3%; in assay [3] it was 60%; in assay [4], 84.3%; in [5] it was 65.5%; in [6] it was 65%. Besides, the growth was 42.5% in assay [7], 87.6% in assay [8] and 76.3% in assay [9].

Take `COC(=O)C1C2CC3c4[nH]c5cc(OC)ccc5c4CCN3CC2CC(OC2CCCCO2)C1OC` (stereo not drawn): the growth was 111% in assay [1]; 95.2% in assay [2]; 104% in assay [3]; 96.8% in [4]; 104% in [5]; 101% in [6]. Besides, the growth in [7] is 102%; in [8], 97.6%; in assay [9], 98.6%; in assay [10], 103%.

With `COc1ccc(/C=N/NC(=O)c2cnn3c2NC(c2ccccc2)C3)cc1OC1CCCC1` (stereo not drawn), the growth in assay [1] is 98.3%; in [2], 70.4%; in [3] it was 123%; in [4] it was 66.6%; in [5] it was 104%; in assay [6] it was 93.4%. Moreover, the growth in [7] was 90.7%; in assay [8], 87.2%; in [9] it was 98.7%; in [10], 93.5%.

Take `CN1CCN(C(=O)OCCOCCOC(=O)N2CCN(C)CC2)CC1`: the growth in assay [1] is 111%; in [2], 106%; in [3], 133%; in assay [4], 94.9%; in assay [5], 87.8%; in assay [6], 102%. For the same compound, the growth is 85.9% in [7], 97.9% in [8], 94.2% in assay [9] and 103% in assay [10].
